Pf apPOL block: Pf-apPOL inhibitors, biochemical, fluorescence. Plasmodium falciparum apicoplast DNA polymerase (apPOL). Recombinant Pf-apPOL, molecular beacon fluorescence, 1.5 h. inhibition, % at 10 µM. 210,000 compounds, 0.25% hits
mHTT CaM bind: mutant huntingtin-calmodulin interaction inhibitors – biochemical, AlphaScreen, primary screen. inhibition, % at 15 µM. 190,000 compounds, 3.6% hits. AlphaScreen His-mHTT/GST-CaM binding, luminescence. P42858. AID 1671202, 2021;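 further: 0% = both proteins with DMSO and 100% = one protein alone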
Numbers without * were called inactive; . = no result shown; ! = not confirmed by another sample. Sampled rows, rich in hits. Any-hit rate of the full collection: about 3.6%. No stated cut-off is given here; in the data, active means inhibition above about 50%; inactive means the rest.

SMILES	Pf apPOL block	mHTT CaM bind
CCC(=O)Nc1ccc(O)c(-c2nc3cc(C)ccc3o2)c1	54*	6
COc1cccc2cc(C(N)=O)c(=Nc3ccc(O)cc3)oc12	-4	99*
O=C(NC(Nc1ccc(Br)cc1)C(Cl)(Cl)Cl)c1ccc(F)cc1 (centres undefined)	-3	87*
COc1ccc(-c2cc(C(=O)N3CCC(Cc4ccccc4)CC3)no2)cc1	-8	-7
CCOc1ccc(-c2cn3ccn(-c4ccc(C)c(C)c4)c(=O)c3n2)cc1	-2	-7
COc1ccccc1NCc1ccc([N+](=O)[O-])s1	11	31
COc1cccc(CNc2ccc(C)c(C)c2)c1	0	53*
O=C(Nc1nnc(C2CC(=O)N(c3ccccc3)C2)o1)c1ccc(Br)cc1 (centres undefined)	-1	15
CC1C(=O)N(Cc2cn(CC3CCCCC3)nn2)CCS(=O)(=O)N1Cc1ccc(-c2ccccc2)cc1 (centres undefined)	0	73*
CCC(=O)NC(=O)NC(c1ccccc1)c1ccccc1	0	-5
Cc1ccccc1OCC(=O)Nc1ccc2oc(-c3ccncc3)nc2c1	8	70*
CC(=O)c1cc(C#N)c(SCC(=O)c2ccc(O)c(O)c2)nc1C	10	88*
CC1=CC(=O)C=C(C)C1=NOC(=O)c1ccccc1Br	-20	90*
CN(C)c1ccc(C(=O)Nc2cnc(N3CCCC3)nc2)cc1	-7	3
CC(C)N1C(=O)C(C)(C(=O)Nc2ccc(Cl)cc2)Oc2cccnc21 (centres undefined)	-2	26
Brc1ccc(-c2csc3c4ncnc-4ncn23)cc1	29	-1
CCCC[C@H]1[C@@H]2C[C@H]([C@H]3CCCCN31)[C@H](OC(=O)Nc1ccc(C(F)(F)F)cc1)C2	-8	-15
CC12CC3CC(C1)CC(C(=O)O)(C3)C2	-5	-3
COc1ccc(C2CC(=O)Oc3c(C(CCN4CCCCC4)c4ccc(N(C)C)cc4)c(OC)cc(OC)c32)cc1 (centres undefined)	1	101*
COc1ccc(NCc2ccc(Cl)cc2Cl)cc1OC	-4	45
Cc1cc(C)c(C)c(OCC(=O)Nc2cccc(C)n2)c1	-3	0
Cc1ccc(S(=O)(=O)N2CCN(c3ncccn3)CC2)cc1	1	-4
COc1ccc(C2C=C(c3cccc(Br)c3)Nc3ncnn32)c(OC)c1 (centres undefined)	-8	45
O=C1C(Nc2cccc(C(F)(F)F)c2)=C(N2CCOCC2)C(=O)c2ccccc21	-10	66*
Cc1cccc(NC(=O)CN(C)S(=O)(=O)c2ccc3[nH]c4c(c3c2)CCCC4)c1	3	64*
SMILES	Pf apPOL block	mHTT CaM bind
O=C(Nc1ccccc1NC(=O)c1ccccc1)c1ccccc1	-19	-5
CCC(=O)Nc1nc(C)c(-c2csc(Nc3ccccc3OC)n2)s1	28	41
COc1cc(C(=O)n2c(C)nc3ccccc32)cc(OC)c1OC	-12	89*
COc1ccc(C(=O)Nc2ccc(O)c(C)c2C)cc1	-6	1
O=c1c([N+](=O)[O-])c(O)c2ccccc2n1-c1ccccc1	-3	-6
Cc1c(N=Cc2ccc(N3CCCCC3)c([N+](=O)[O-])c2)c(=O)n(-c2ccccc2)n1C	3	13
CCc1ccc(NC(=O)C2CCCN(C(=O)c3ccc(F)c(F)c3)C2)cc1 (centres undefined)	-2	1
CSc1nnc2c(n1)OC(c1cc3c(cc1Br)OCO3)Nc1ccccc1-2 (centres undefined)	85*	0
CCCc1cc(=O)[nH]c(SCC(=O)Nc2ccc(S(=O)(=O)Nc3nccc(C)n3)cc2)n1	-2	6
COc1cc(/C=C/c2nc3ccccc3c(=O)n2CCO)ccc1O	-10	7
O=C(Nc1ccccc1)N1CCc2[nH]cnc2C1c1ccccc1 (centres undefined)	0	15
COc1ccc(C(=O)NCCn2c(C)cc3ccccc32)cc1OC	0	16
O=C(c1ccsc1)N1CCCN(c2cc(-c3ccc4c(c3)OCO4)[nH]n2)CC1	4	7
COc1ccc(NCC(O)Cn2c(C)c(C)c3ccccc32)c(OC)c1 (centres undefined)	-1	74*
COc1ccc(C=C2Oc3c(ccc4c3CN(Cc3ccccn3)CO4)C2=O)c(OC)c1OC	-4	-6
CN(C)c1ccc(CN2CCc3c([nH]c4ccccc34)C2)cc1	-40	60*
O=C(Nc1nc(-c2cc(Cl)sc2Cl)cs1)C1CC1	-4	-18
CC1Oc2ccccc2C=C1C=C1SC(=S)NC1=O (centres undefined)	-13	59*
O=[N+]([O-])c1ccc(N2CCCC2)cc1SCc1ccco1	-1	7
CC(C)C(=O)Nc1ccc(C2(C(=O)N3CCN(c4ccccc4)CC3)CCCCC2)cc1	7	51*
COc1cc(/C=C2\C(=O)NN(c3ccc(F)cc3)C2=O)cc([N+](=O)[O-])c1O	-3	6
CCCCOc1ccc(C(=O)Nc2ccc(NC(=O)CCC)cc2)cc1	99*	0
O=[N+]([O-])c1ccccc1/C=C/CN1CCN(c2ccc(F)cc2)CC1	-22	24
CCN1C(=O)CCC2(CNC(=O)c3cccs3)CCCC12 (centres undefined)	-4	3
O=C(c1ccc(F)cc1)N1CCc2nc(N3CCCC3)nc(N3CCCC3)c2C1	17	56*
SMILES	Pf apPOL block	mHTT CaM bind
COCCc1nc(C2CCCN(Cc3ccccn3)C2)n[nH]1 (centres undefined)	-22	89*
CN(CC(=O)N1CCN(Cc2ccccc2)CC1)S(=O)(=O)c1ccc(Cl)cc1	97*	7
Cc1ccc(C)c(CSc2nc(C3CCCCC3)c(C#N)c(=O)[nH]2)c1	73*	.
COc1cccc(-c2nc(C3CCN(C(=O)c4cccc(C(F)(F)F)c4)CC3)no2)c1	-2	33
COc1ccc([C@H]2C[C@@H](O)[C@H](n3cc(COC(=O)c4ccccc4)nn3)CN2Cc2cccs2)cc1	9	-1
O=C1NCC(CN(c2ccccc2)c2ccccc2)O1 (centres undefined)	-3	83*
COc1cc(C(CCN2CCN(c3ccccc3)CC2)c2c(OC)cc(OC)c3c(C)cc(=O)oc23)cc(OC)c1OC (centres undefined)	-9	94*
O=C(NCCC1=CCCCC1)c1cccc(Cl)c1	-5	-22
NC(=S)NN=Cc1cccc([N+](=O)[O-])c1	79*	0
COc1ccc(C2CC(c3ccccc3)Nc3nnnn32)cc1 (centres undefined)	2	-1
COc1ccc(N2CC(c3nnc(NC(=O)c4ccccc4)o3)CC2=O)cc1 (centres undefined)	1	19
NC(=O)c1c(N)sc2c1CCCCC2	-10	64*
COc1cccc(/C=C2\NC(=O)N(Cc3ccccc3F)C2=O)c1	6	9
COc1ccccc1NC(=O)c1c(NCc2cccc(F)c2)sc2c1CCC2	-17	63*
COc1ccccc1CNC(=O)CC1CCN(S(=O)(=O)c2c(C)noc2C)CC1	-2	0
Cc1ccc([C@H]2C[C@@H](n3cc(C4CC4)nn3)[C@H](O)CN2CC2CCCCC2)cc1	-2	27
CCOCCCNC(=O)CC1CCN(C(=O)c2sc(-c3ccc(C)cc3)nc2C)CC1	4	16
CCCC(=O)Nc1cc(-c2nc3ccccc3o2)ccc1C	-2	0
